The record followed here is the supplement of paper PMC6555819.

For the assay, the system named is THRa:RXRa (NR concentration 90 nM, RXRa partner concentration 90 nM). The assay is described as follows: PBM binding z-score (relative to random genomic background probes); higher = stronger binding; sequences stand for … in GC…GCGATTGACAGCGTAGAATGAAGG
In short, it runs like this:
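Scanned fluorescence from custom Agilent 4×180K protein-binding microarrays was regression-normalized. Binding z-scores use random background probes as reference. Ligand-free nuclear receptor dimers were incubated on the arrays for 1 h and detected with antibodies against each partner (one per run).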
As for ACTATTAGTTGAGACGAGGGCAACAGATAGGTTG, the PBM binding z-score came to 2.42.
The same measure for CCTACTGGCCCAAAGGTCATTGATTCCAATGCTC: 3.3; for CCTATTAGTTGACCATAAGGGCAACAGAAGCTCG: 1.76; for GATACAGGGTTAGCTAGAGGCCAGAGTATGGAAA: 1.23.
The same measure for CCTTACGGGTCACTCCAGGTTATAGCGTCGGAGT: 5.06; for CCTTACGGGTCACTAACAGGTTATAGCATTTGGA: 2.98.
In the case of TCTAGTAGATCAAGCAGGTTAAGAAAGCCTGAGT it was 0.0974; in that of GCGACTGGGGCATCAGGAGGTTACCATAACTTAA, 1.66; in that of CCGACTGTGGCAAAGGTTACCATACTCAGTACGA, 1.4.
Sequence CGTCCAAGGTCAAGGTCAGTGCAAGAGACTCGAA gave a PBM binding z-score of 4.21.
The same measure for CCTACTGGGCCAAAGGTTATTGATTCCAATGCTC: 1.13.
ATCTCTAGGTAATACTCAGTTCAGTGAAGAACGC returned a PBM binding z-score of 1.37.
As for CCTACTGGGCCAAGGGTCATTGATTCCAATGCTC, the PBM binding z-score came to 2.11.
In the case of ATAAGTAGGTTAAGGGTCATTCAGGTTGGTTCGC it was 3.65.
In the case of GGAACGAGGGCATTCGACTTGATAGCATGGCGAT it was 0.81; in that of GGAACGAAGGCAAAGTTGATAGCATCTGTCGACG, -0.716; in that of CGACCTAGGTCAAGGACAGTGAATCTCCGCACGC, 3.39.
As to CCGACTGGGGCATAGGTTACCATACTCAGTACGA, the PBM binding z-score is 0.28.
In the case of TCATATAGGTATATGCTAGGTGAAAGTCCGATCT it was 1.23; in that of TCTTGTAGATCAAAGTTTAAGAAAGCCGAAGCCT, 0.0453.
The same measure for CCTATTAGTTGACCAGAAGGGCAACCGAAGCTCG: 0.606.
The same measure for TCGAGTAGGTTAGGGGCATTAAGAATGGCGTCGA: 0.955; for TCTATTAGTTGAAGGGCAACCAACGAGTCCGTTT: 0.101.
TAGCCTAGGTCATATCGGGCCAGTATACGCTATA returned a PBM binding z-score of 4.54.
The same measure for TTACCAAGGTGAAGGACGTTGATCCCTCTGTAGA: 1.66.
AGTCAAAGTTTAGGACGAGGTAACGTAAAGCACG displayed a PBM binding z-score of 2.59.
In the case of CGTCCAAGGTCAAAGGGCAGTGAAGAGATGACGG it was 4.14; in that of CCTACTGGGACAAAGGTCATTGATTCCAATGCTC, 3.57; in that of CAAACTGGGTCACGAAAGGTCAAAGTCGAATGAC, 5.02.
In the case of CGTCCAAGGTTAATGCTAGGTCAGTGAAAGCATT it was 3.44; in that of ACTAGTTGGTCAGTTGAGGTCACACACAATTCGG, 5.15; in that of CAAACTAGGACAAGGTCAAAGTCGGTTTGTGCCA, 3.84.
The same measure for ACTTTCGGGTCAACGAGGTTATAGCACGCGTATA: 4.62.
ACAGACAGGGGATGAAGGTAACTCAGGCTATCAT came in with a PBM binding z-score of 0.765.
The same measure for AGAATGAGGTTATACGAAGATCAGGGAAGAAAGT: 2.01; for GCTAGCAGGCCATTTGGGTCACTCAATGACGGGC: 1.94.
In the case of TCATATAGATAAATGCTAGGTGAAAGTCCGATCT it was 0.626; in that of TAGCCTAGGTCATTGGGCCTGTATAGTACGCATC, 2.74; in that of AATGCAGGGTCATCGTAGGCCAGAGTACGCACAG, 4.6.
Sequence CCTTACGGGTCACTGACAGGTTGTAGCATTTGGA showed a PBM binding z-score of 2.65.
